Measured values taken from PubChem BioAssay AID1920062 (Sanford-Burnham Center for Chemical Genomics, 2024).
Screen size: about 370,000 compounds; about 400 (0.11%) were called active.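 Rule for the calls: active = activation at 10 µM reaching about 35% in either raw or pattern-adjusted values (limit read from the data); inactive = the rest.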 Many of the other results were omitted from the sample, so actives are more common in it than they were.

What follows are compounds tested against Atrial natriuretic peptide receptor 2 (Homo sapiens) (UniProt P20594) (assay: human GC-B receptor activators, primary screen, HEK293 GC-B cells, cGMP TR-FRET, EC30 CNP (AID 1920062)). Details: at 10 µM, hits give high values, 0% at EC30 CNP, 100% saturating CNP.
Atrial natriuretic peptide receptor 2 (Homo sapiens), sequence (P20594 whole entry, looked up): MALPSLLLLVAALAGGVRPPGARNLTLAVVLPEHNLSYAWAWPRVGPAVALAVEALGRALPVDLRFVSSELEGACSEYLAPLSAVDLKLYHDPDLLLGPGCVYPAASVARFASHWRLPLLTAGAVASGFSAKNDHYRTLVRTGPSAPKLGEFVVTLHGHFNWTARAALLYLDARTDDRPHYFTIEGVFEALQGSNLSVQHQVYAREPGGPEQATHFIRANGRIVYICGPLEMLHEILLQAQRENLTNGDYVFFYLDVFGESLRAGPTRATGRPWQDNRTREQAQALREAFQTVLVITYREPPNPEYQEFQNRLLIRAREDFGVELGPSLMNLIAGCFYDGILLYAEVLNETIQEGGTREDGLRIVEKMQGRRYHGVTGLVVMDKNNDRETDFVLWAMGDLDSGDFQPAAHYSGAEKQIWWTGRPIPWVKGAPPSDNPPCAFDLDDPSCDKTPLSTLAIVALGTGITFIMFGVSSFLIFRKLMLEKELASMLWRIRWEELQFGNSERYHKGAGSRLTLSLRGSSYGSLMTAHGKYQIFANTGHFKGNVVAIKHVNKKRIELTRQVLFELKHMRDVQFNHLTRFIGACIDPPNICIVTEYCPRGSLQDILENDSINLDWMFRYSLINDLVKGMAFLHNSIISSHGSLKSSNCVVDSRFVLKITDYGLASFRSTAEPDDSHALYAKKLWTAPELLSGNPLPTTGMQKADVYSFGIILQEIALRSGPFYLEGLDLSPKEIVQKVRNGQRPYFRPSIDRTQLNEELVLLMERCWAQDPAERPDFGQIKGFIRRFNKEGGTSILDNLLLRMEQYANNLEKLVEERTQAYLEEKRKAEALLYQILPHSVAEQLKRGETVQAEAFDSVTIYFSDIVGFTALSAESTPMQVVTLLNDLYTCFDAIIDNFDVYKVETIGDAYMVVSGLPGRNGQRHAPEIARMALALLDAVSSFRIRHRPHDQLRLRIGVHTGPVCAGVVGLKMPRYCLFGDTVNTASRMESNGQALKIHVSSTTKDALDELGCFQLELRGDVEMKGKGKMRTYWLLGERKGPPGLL

activation, inactive:
OC(CCl)CCl -3.1%, O=C(COc1cccnc1[N+](=O)[O-])Nc1ccc(Cl)cc1F -6.77%, COc1ccc(OC)c(Cc2cnc3nc(N)nc(N)c3c2C)c1 -1.38%, CCc1nc2c(OCc3ccccc3)cccn2c1N(C)C(=O)c1ccco1 3.48%, N#Cc1ccc(C(=O)Nc2nc(-c3cccs3)c(C(=O)C(F)(F)F)s2)cc1 -0.02%, C[C@@H]1CN([C@@H](C)CO)C(=O)CCCn2nncc2CO[C@H]1CN(C)Cc1ccc(C(F)(F)F)cc1 -5.26%, O=C1CCC(=O)N(c2ccccc2)N1 0.63%, Cc1ccc(NC(=S)N2CCCC(c3ccccc3)=N2)cc1 -5.08%, CCOc1ccc(-n2cnc3c(=O)[nH]c(N)nc32)cc1 20.7%, N#CC1(NC(=O)COc2ccc3oc4ccccc4c3c2)CCCCC1 -3.84%, CCCc1nc2ccccc2c(C(=O)OCc2nnc(-c3cc(OC)c(OC)c(OC)c3)o2)c1CC 27.3%, C=CCC1(CC=C)CCCN1C(=O)c1cc(COc2ccc(-n3cncn3)cc2)on1 -1.1%, CC1CCCCC12NC(=O)N(CC(=O)Nc1ccc(S(=O)(=O)Nc3ncccn3)cc1)C2=O (stereo not given) 1.08%, CCN(CC(=O)NCCCN1CCOCC1)S(=O)(=O)c1cc(Cl)ccc1Cl -0.24%, CC1CN/C(=C\C(=O)c2ccc(Br)cc2)C(=O)N1 (stereo not given) -4.27%, O=C(Nc1nccs1)C1CCN(S(=O)(=O)c2ccc(Cl)c(C(F)(F)F)c2)CC1 -2.77%, Cn1c(=O)c2c(SCC(=O)NCC3CCCO3)nc(CC(C)(C)C)nc2n(C)c1=O (stereo not given) 4.44%, COC(=O)[C@@H]1C[C@@]2(O)[C@H](O)[C@H](O)[C@H](O)C[C@H]2N1Cc1ccc(C)s1 6.96%, Cc1ccc(SCC(=O)NNC(=O)c2ccc(S(C)(=O)=O)cc2)cc1 4.75%, O=C1CSC(c2cccc(F)c2)N1c1ccc(O)cc1 (stereo not given) 2.71%, Nn1c(SCC(=O)Nc2ccc(S(N)(=O)=O)cc2)nnc1-c1n[nH]c2c1CCC2 -3.98%, Cc1cccc(NC(=S)N2CCCC(c3nc4ccccc4[nH]3)C2)c1 (stereo not given) 0.09%, CC(CCc1ccc(O)cc1)NCc1ccc(Cl)cc1Cl (stereo not given) -2.85%, O=C(NC(=S)Nc1cccc(-c2ccc(CO)o2)c1)c1cccs1 3.14%, Cc1ccc(CSc2ccc(S(=O)(=O)N3CCCCC3)cn2)cc1 -1.29%, Cc1ccc(CNC(=O)C(=O)c2cn(CC(=O)N3CCOCC3)c3ccccc23)cc1 -3.39%, COc1ccccc1CCCNC(=O)C1CCC(=O)N(CCN2CCOCC2)C1 (stereo not given) 0.93%, C/C(COc1ccccc1)=N\NC(=O)c1nnn(-c2nonc2N)c1-c1ccc(C)cc1 -1.04%, CCC/C(C)=N\Nc1nc2c(c(=O)n(C)c(=O)n2C)n1C -1.79%, O=S(=O)(Cc1nnnn1-c1ccccc1)c1ccccc1 3.43%, COC(=O)c1cc(S(=O)(=O)N2CCN(C(=O)C3CCCO3)CC2)cn1C (stereo not given) -2.49%, Cn1c(=O)c2c(nc(N/N=C/c3cccs3)n2Cc2ccc(Br)cc2)n(C)c1=O 23.1%, Cc1cccc(C(=O)NC2CCN(CC(=O)Nc3cccc(Cl)c3)CC2)c1 1.44%, COC(=O)c1ccc2nc(-c3ccc(OC)c(OC)c3)c(Cc3ccccc3)n2c1 20.9%, CCCCN(C)CCNC(=O)C1CCCN(S(=O)(=O)c2cccc3nsnc23)C1 (stereo not given) 4.51%, COC(=O)CCNC(=O)c1ccc2[nH]c(C)c(C)c2c1 2.4%, CCn1c(CNC(=O)c2ccccc2)nnc1SCC(=O)N1CCN(c2ccccc2)CC1 1.17%, Cc1ccsc1C(=O)NCCc1ccco1 1.1%, COCCCN1C(=O)c2ccc(C(=O)OCC(=O)NCc3ccccc3OC)cc2C1=O -7.6%, O=C(Cc1ccc(-n2c(=O)c3sccc3n(Cc3ccc(F)cc3)c2=O)cc1)NCc1ccco1 6.68%, CC(=O)C1(C(=O)Nc2nccs2)CC(c2ccccc2C(F)(F)F)=NO1 (stereo not given) 1.69%

activation, active:
COC(=O)c1ccc2nc(-c3ccc(Cl)cc3)c(Cc3cccc(F)c3)n2c1 41.9%, COC(=O)c1ccc2nc(-c3ccc(F)cc3)c(Cc3ccc(C)cc3)n2c1 41.9%, COc1cc(/C=C2/C(=O)ON=C2C)ccc1OCc1ccccc1F 37.2%, COc1ccc(CSc2nc(N3CCOCC3)c3c(c2C#N)CC(C)(C)OC3)cc1 48.4%
